Data from PubChem BioAssay (NCI).
Compounds without any hit were thinned out: in the full panel of roughly 83,000, 20% have a hit.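 Percent growth is the endpoint: 0 to 100 indicates growth inhibition (40 means 60% inhibition), 0 means no net growth, and negative values indicate cell death.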 Unmarked numbers belong to inactive results. The source made the active and inactive calls. The calls were made as follows: active = growth percent below 10; inactive = the rest.

What was measured:
Experiment in all cases: NCI-60 one-dose screen, 48 h (100 = growth as untreated, 0 = no growth, -100 = all killed)
SK-MEL-2 melanoma = settings: 10 µM unless noted
EKVX NSCLC = settings: 10 µM unless noted
SN12C renal = settings: 10 µM unless noted
UO-31 renal = settings: 10 µM unless noted
TK-10 renal = settings: 10 µM unless noted
ACHN renal = settings: 10 µM unless noted
CAKI-1 renal = settings: 10 µM unless noted
A498 renal = settings: 10 µM unless noted
CCRF-CEM leukemia = settings: 10 µM unless noted
MOLT-4 leukemia = settings: 10 µM unless noted
SR leukemia = settings: 10 µM unless noted
RPMI-8226 leukemia = settings: 10 µM unless noted
OVCAR-8 ovarian = settings: 10 µM unless noted
OVCAR-5 ovarian = settings: 10 µM unless noted
SK-OV-3 ovarian = settings: 10 µM unless noted
IGROV1 ovarian = settings: 10 µM unless noted
OVCAR-3 ovarian = settings: 10 µM unless noted
HS 578T breast = settings: 10 µM
NCI/ADR-RES ovarian = settings: 10 µM unless noted
OVCAR-4 ovarian = settings: 10 µM unless noted

SMILES | growth (SK-MEL-2 melanoma) | growth (EKVX NSCLC) | growth (SN12C renal) | growth (UO-31 renal) | growth (TK-10 renal) | growth (ACHN renal) | growth (CAKI-1 renal) | growth (A498 renal) | growth (CCRF-CEM leukemia) | growth (MOLT-4 leukemia) | growth (SR leukemia) | growth (RPMI-8226 leukemia) | growth (OVCAR-8 ovarian) | growth (OVCAR-5 ovarian) | growth (SK-OV-3 ovarian) | growth (IGROV1 ovarian) | growth (OVCAR-3 ovarian) | growth (HS 578T breast) | growth (NCI/ADR-RES ovarian) | growth (OVCAR-4 ovarian)
COc1cc(NC(C)CCCN)c2ncccc2c1Sc1ccc(Cl)cc1 (configuration not stated) | 102% | 71.9% | 64.9% | 40.1% | 78.6% | 74.8% | 50.2% | 55.9% | 44.7% | 31.7% | -35.2% (active) | -8.1% (active) | 33.3% | 77.8% | 94.7% | 38.9% | 58.6% | 58.9% | 91.6% | 
OC(c1cc2cc(Cl)ccc2c2cc(C(F)(F)F)ccc12)C1CCCCN1 (configuration not stated) | -92% (active) | -40.4% (active) | -62.8% (active) | -88.2% (active) | -96.4% (active) | -78.2% (active) | -74.2% (active) | 27.2% | -61.2% (active) | -69.3% (active) | -75.3% (active) | -48% (active) | -74.6% (active) | -77.8% (active) | -0.379% (active) | -67.4% (active) | -94.8% (active) | -52.6% (active) | -66.1% (active) | 
COc1ccc(Br)c2ccccc12 | 113% | 94% | 112% | 70.3% | 118% | 102% | 95.3% | 135% | 103% | 91.6% | 96% | 105% | 99.7% | 110% | 115% |  | 112% | 112% | 118% | 117%
O=c1[nH]c2ccccc2n2cc3cccnc3c12 | 105% | 86.4% | 51.2% | 67.8% | 83.7% | 49.1% | 68.1% | 51.2% | 74.5% | 48.4% | 36% | 89.3% | 63.4% | 140% | 82.5% | 90.2% | 91.8% | 88.4% | 58.8% | 
CC1(C)CC[C@]2(C(=O)N3CCNCC3)CC[C@]3(C)C(=CC[C@@H]4[C@@]5(C)CCC(=O)C(C)(C)[C@@H]5CC[C@]43C)[C@@H]2C1 | 105% | 96.7% | 101% | 94.8% | 101% | 112% | 94.2% | 126% | 106% | 103% | 109% | 104% | 95.9% |  | 109% | 113% | 118% | 104% | 103% | 103%
Cc1ccc(/C=C/C(=N/N=C(N)N)c2ccccc2)cc1 | 49.3% | 35.4% | 34.3% | 21.7% | 44% | 48.5% | 16.4% | -5.04% (active) | 25.2% | 24% | -9.62% (active) | 11.1% | 24.6% | 54.4% | 9.84% (active) | 43.1% | -28.6% (active) | -5.3% (active) | 35.2% | 
CCCCOc1ncnc2nc[nH]c12 | 104% | 112% | 102% | 99.7% | 101% | 101% | 106% | 97% | 113% | 91.9% | 88.7% | 95.4% | 99.4% | 103% | 107% | 124% |  | 100% | 105% | 102%
COc1cc(C)c2c(=O)c3c(oc2c1)C(=O)c1c(O)c(OC)cc(O)c1C3=O | -25.7% (active) | 32.6% | 16.8% | 0.808% (active) | 23.8% | 0.624% (active) | 12.6% | 89% | 10.4% | 16.3% | 15.7% | -8.23% (active) |  | -4.74% (active) | 9.16% (active) |  | 5% (active) | 35% | 5.56% (active) | 1.77% (active)
CC(=O)c1ccc(Nc2nc(Cl)nc(Oc3c(Cl)cccc3Cl)n2)cc1 | 97.1% | 77.2% | 93.1% | 77.8% | 115% | 98.3% | 85.5% | 69.3% | 91% | 77.1% | 82.3% | 70% | 92.5% |  | 100% | 89.1% | 90.9% | 74.3% | 93.6% | 67.2%
COc1c(-c2cc(-c3ccc(C)o3)[nH]c(=O)n2)c(O)cc2occc12 | 69.6% | 69.8% | 63.6% | 71.5% | 104% | 89.9% | 63.8% | 54.1% | 77.8% | 41.1% | 27.1% | 74.8% | 73% | 99% | 81.8% | 58.4% | 32.9% | 54.5% | 29.7% | 72.4%
CCN(CC)CCCNc1cccc2c(C)cc(OC)nc12 | 97.4% | 114% | 88.4% | 56.9% | 96.3% | 91.6% | 96.8% | 70.3% | 102% | 78.7% | 78.3% | 92.3% | 97.9% | 95.5% | 106% | 89.5% | 99.9% | 96.4% | 95.9% | 
C/C(CC(=O)NNc1ccc([N+](=O)[O-])cc1)=N\Nc1ccc([N+](=O)[O-])cc1 | 111% | 54.1% | 68.9% | 40% | 93.4% | 47.5% | 31.3% | 81% | 48.6% | 29.2% | 46.9% | 72.1% | 81.3% |  | 90.6% | 78.3% | 73.7% | 86.2% | 49.7% | 
COc1ccccc1/C=N\NC(=S)Nc1ccc(F)cc1 | 81% | 75.7% | 81.1% | 62.2% | 97.5% | 87.5% | 88.5% | 67% | 89.2% | 57.3% | 28.6% | 79.8% | 78.7% | 94.1% | 89.2% | 72.1% | 69.7% | 70.3% | 38.4% | 
Cc1c(-c2ccc(-c3ccccc3F)cc2)nc2ccc(F)cc2c1C(=O)O | 101% | 55% | 47.6% | 35.8% | 56% | 36.5% | 25.9% | 80.9% | 27.9% | 2.49% (active) | 23.4% | 23.3% |  | 34.8% | 65.1% | 44.6% | 55.9% | 67% | 49.6% | 75.1%
O=C1Cc2c([nH]c3ccc([N+](=O)[O-])cc23)-c2ccccc2N1 | -21.5% (active) | 17.1% | 44.1% | 4.74% (active) | 12% | 11.5% | 16.4% | -5.07% (active) | 1.61% (active) | 2.18% (active) | -8.53% (active) | -22.1% (active) |  |  | 28.2% | -41.8% (active) | -14.4% (active) | 25.6% | 14.5% | 16.7%
COc1cc2c(cc1OCCCOc1cc3c(cc1OC)C(=O)N1CCC[C@H]1C=N3)C=CC(C)(C)O2 | 88.4% | 154% | 94.3% | 96.5% | 187% | 95.7% | 106% | 98.8% | 6.05% (active) | 65% | 25.8% | 48% | 89.2% | 115% | 112% | 92.1% | 109% | 45.7% | 109% | 110%
CCN(CC)CCCC(C)Nc1cnc(C(=O)Nc2cccc3ccc(OC)nc23)cn1 (configuration not stated) | 70.5% | 104% | 78.5% | 69.1% | 91% | -86.5% (active) | 94.7% | 46.2% | -7.65% (active) | 53.4% | -5.71% (active) | 23.8% |  | 91.3% | 87% | 78.3% | -30.7% (active) | 69.5% | 76.1% | 98.1%
